Source: PubChem BioAssay (several laboratories)
Bim-Mcl-1 – human Bim-Mcl-1 interaction inhibition; 190,000 compounds, 0.1% hits; Q07820; inhibition, % at 10 µM; Bead-based flow cytometry, Bim peptide-Mcl-1 binding; in the data active means inhibition above about 40%;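 further: 0% = no compound tracer wells and 100% = peptide blocker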
Target sequence (Q07820 whole entry, looked up): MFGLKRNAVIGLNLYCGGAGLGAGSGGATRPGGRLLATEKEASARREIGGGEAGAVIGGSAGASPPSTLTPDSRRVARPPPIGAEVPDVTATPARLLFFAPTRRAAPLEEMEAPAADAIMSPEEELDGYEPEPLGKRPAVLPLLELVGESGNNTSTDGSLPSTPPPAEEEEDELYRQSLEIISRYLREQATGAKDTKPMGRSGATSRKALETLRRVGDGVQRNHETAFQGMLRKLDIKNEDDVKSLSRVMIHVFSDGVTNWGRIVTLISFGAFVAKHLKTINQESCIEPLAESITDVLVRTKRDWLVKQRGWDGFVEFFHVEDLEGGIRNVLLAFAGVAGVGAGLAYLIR
MCL1 BIM primary – inhibitors of human MCL1 binding to BIM-BH3 peptide; Q07820; GST-MCL1 / FITC-Bim-BH3 fluorescence polarization; inhibition, % at 10.9 µM; 320,000 compounds, 0.68% hits;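 active means inhibition above the mean inhibition of all tested compounds plus 3 SD, set per campaign, cut at about 40% in these data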;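 further: 0% = DMSO wells and 100% = unlabeled Bim-BH3 peptide control; higher means more loss of mP so more displacement of Bim peptide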
Mcl1-Bid inh – disrupts binding of human Mcl-1 to Bid peptide. AID 1021. 220,000 compounds, 0.97% hits. TR-FRET Mcl-1/Bid-Dy647 peptide binding, 1536-well. inhibition, % at 21.7 µM. Q07820;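 active means compounds that cut the binding signal by more than half at the single screening dose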;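 further: His-tagged Mcl-1 with europium anti-His antibody binding Bid BH3 peptide; 0% = Mcl-1 plus peptide wells and 100% = peptide-only wells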
L929 necroptosis – blocks zVAD induced death of L929 cells. L929 zVAD necroptosis rescue, ATP luminescence, 24 h; with zVAD 60 µM. viability rescue, % at 10 µM. 220,000 compounds, 0.38% hits;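 active means activation, scaled between plate controls, above about 75%, limit read from the data; inactive means activation under that limit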;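 further: 0% = zVAD with DMSO and 100% = DMSO alone without zVAD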
TNF necrop inh – blocks TNF-alpha induced death of Jurkat FADD-/- cells; Jurkat FADD-/- TNF necroptosis rescue, ATP luminescence, 24 h; 0 = TNF only, 100 = no-TNF cells; activation (protection from cell death), % at 10 µM; 220,000 compounds, 0.068% hits;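 active means activation, meaning protection from cell death, of at least 50% relative to plate controls; inactive means activation below 50%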;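 further: necroptosis triggered by 40 ng/mL TNF-alpha added together with compound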
Mcl1 Noxa PPI – disrupts binding of human Mcl-1 to Noxa peptide. TR-FRET Mcl-1/Noxa peptide binding, 2 h. inhibition, % at 21.7 µM. 220,000 compounds, 1.5% hits. AID 1022;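 active means compounds that cut the protein-peptide binding signal by more than 50% relative to plate controls in a single-dose test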;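 further: His-tagged Mcl-1 with rhodamine Noxa BH3 peptide and terbium anti-His antibody; 0% = Mcl-1 plus Noxa peptide wells and 100% = peptide-only wells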
An asterisk follows results filed as active; . = no result given. Compounds with a hit are over-represented: about 2.4% of the library has one in this group of screens.

SMILES | Bim-Mcl-1 | MCL1 BIM primary | Mcl1-Bid inh | L929 necroptosis | TNF necrop inh | Mcl1 Noxa PPI
CC(=O)N1CCN(c2nc(-c3cccs3)nc3ccccc23)CC1 | 0 | 4 | -18 | 1 | -2 | 3
Cc1ccc(C2=NC(=O)/C(=C/c3cc(O)c(O)c(Br)c3)S2)cc1 | 1 | . | -4 | 3 | -11 | 95*
O=C(CN(C(=O)c1csnn1)c1cccc2ccccc12)NCc1ccccc1 | . | 9 | . | . | . | .
CCN1CCCc2cc(CN(CCN3CCOCC3)C(=S)Nc3ccc(OC)cc3)ccc21 | -3 | 9 | -92 | 2 | 3 | 50
CC(CC(=O)OCC(=O)NCc1ccc(Cl)cc1)c1ccccc1 (stereo not drawn) | . | 2 | . | . | . | .
CCOc1ccccc1C1CC(=O)NC(SCC(=O)Nc2nccs2)=C1C#N (stereo not drawn) | 0 | 14 | -6 | 93* | 82* | 2
Cc1[nH]c2ccccc2c1/C=N\NC(=O)CNc1ccc2c(c1)OCO2 | 1 | -3 | -16 | 1 | 2 | 56*
COc1ccc(-c2noc3c2-c2nc(-c4c(F)cccc4F)sc2CC3)cc1 | . | 2 | . | . | . | .
O=C(O)c1ccc(CSc2nnnn2-c2ccc(F)cc2)cc1 | . | -8 | . | . | . | .
CC(=O)Nc1nonc1-c1nc2ccccc2n1N(C(C)=O)C(C)=O | 2 | 16 | -36 | 0 | -3 | 52*
CCOC(=O)c1c(N)sc(N)c1C(=O)OCC | -5 | 18 | -28 | . | -4 | 69*
CCOc1ccc(N2C(=O)c3cccnc3C2Nc2ccc(F)cc2)cc1 (stereo not drawn) | 0 | 7 | 84* | 1 | 0 | 19
CCOC1=C/C(=C/c2c(N)n3nc(-c4ccccc4)sc3nc2=O)C=CC1=O | -1 | . | -33 | 5 | 0 | 89*
CCOC(=O)c1c(CSc2ccc(C)cc2)n(C)c2cc(Br)c(O)c(CN(C)C)c12 | 2 | 3 | 27 | 0 | 4 | 86*
COc1ccc(N2C(=NC(=O)CC3CCCCC3)SC3CS(=O)(=O)CC32)cc1 (stereo not drawn) | . | 4 | . | . | . | .
COC(=O)C1CCN(S(=O)(=O)CCNC(=O)c2ccc3c(c2)OCO3)CC1 | . | -3 | . | . | . | .
CCN(CC)S(=O)(=O)c1ccc2c(c1)nc(-c1ccccn1)n2C | . | -9 | . | . | . | .
CC(C)OCCCNc1ccc(N2C(=O)CCCC2=O)cc1[N+](=O)[O-] | . | -2 | . | . | . | .
Cc1cc(C(=O)Cn2nc(C(=O)O)c3ccccc3c2=O)c(C)n1-c1ccccc1 | 1 | -9 | -45 | 1 | -1 | -7
COc1cc(OC)cc(C(=O)NCC(=O)N2CCCCC2)c1 | 0 | -3 | 63* | 0 | -2 | 13
COc1ccc(-c2oc3cccnc3c2-c2ccc(OC)nc2)cc1 | . | 0 | . | . | . | .
Cc1ccc(S(=O)(=O)N/N=C/c2cnn(C)c2C)cc1 | -8 | 1 | 70* | 0 | 0 | 4
O=C(OCC(=O)N(CCc1ccccc1)Cc1ccccc1)c1ccccc1NCCO | . | 6 | . | . | . | .
O=C1NN(c2ccccc2)C(=O)/C1=C\c1ccc(-c2cc([N+](=O)[O-])ccc2O)o1 | 0 | . | -83 | 2 | -6 | 87*
CC(Sc1nnnn1C)C(=O)Nc1nc(-c2ccc(F)c(F)c2)cs1 (stereo not drawn) | . | 7 | . | . | . | .
SMILES | Bim-Mcl-1 | MCL1 BIM primary | Mcl1-Bid inh | L929 necroptosis | TNF necrop inh | Mcl1 Noxa PPI
COc1cc2c(cc1OC)CN(S(=O)(=O)/C=C/c1ccccc1)CC2 | . | 4 | . | . | . | .
Cc1ccc(N(CC(=O)NCc2ccc(F)cc2)C(=O)c2snc(C(N)=O)c2N)cc1C | . | 1 | . | . | . | .
O=C(Nc1ccc(O)c(-c2nc3ccccc3s2)c1)c1cc(=O)c2ccccc2o1 | -7 | -5 | 52* | 1 | 2 | 51*
COc1ccc(C(=S)N2CCN(c3ccccc3Cl)CC2)cc1OC | . | 5 | -28 | 1 | -3 | 11
COc1cc(C(O)c2nc3ccccc3n2C(C)C)cc(OC)c1OC (stereo not drawn) | . | -2 | . | . | . | .
CN(C)S(=O)(=O)c1cc(S(=O)(=O)N(C)C)c(Cl)cc1N | 2 | 3 | 70* | 1 | 0 | 28
N#C/C(=C\C1=C(N2CCOCC2)C(=C\c2ccc(Cl)cc2)/CC1)C(=O)Nc1ccccc1F | 2 | -6 | 62* | . | -9 | 45
O=C1CSC(c2cccnc2)N1c1ccc(Cl)cc1 (stereo not drawn) | 0 | 1 | 79* | 0 | 1 | 0
Cc1cc(C)c(S(=O)(=O)Nc2cc(SCC(=O)O)c(O)c3ccccc23)cc1C | 0 | 27 | 29 | 3 | -7 | 82*
COc1cccc2c(=O)c(C/C=C(/C)Cl)c(C)[nH]c12 | 0 | -1 | 92* | 1 | -2 | 11
CC(C)c1ccc(NS(=O)(=O)c2ccc(Cl)nc2)cc1 | -2 | 9 | 55* | 3 | 0 | 13
O=C(NCCNC(=O)c1ccco1)c1ccc(Cl)c(Cl)c1 | . | -3 | . | . | . | .
CC(=O)[C@@H]1[C@@H]2C(=O)N(Cc3ccccc3)C(=O)[C@@H]2C2c3ccccc3C=CN21 (stereo partly drawn) | -3 | 50* | -16 | 0 | -1 | 10
CCOC(=O)N1CCN(C(=O)c2cccc(F)c2)CC1 | 1 | 1 | -20 | 0 | 1 | 16
NCCCC[C@H](NC(=O)C1CCNCC1)c1nnc(CN)o1 | 0 | 6 | 90* | 1 | 0 | 35
O=C1COc2ccc(C(=O)COC(=O)/C=C/c3cccc(F)c3)cc2N1 | . | -2 | 3 | 2 | 0 | 8
O=C(Nc1nc2ccccc2s1)c1ccc(Cl)s1 | 0 | -9 | 28 | 2 | -1 | 18
O=[N+]([O-])c1ccc(O)c2ncccc12 | -1 | 8 | 6 | 7 | -25 | 73*
NS(=O)(=O)c1ccc(C(=O)Nc2ccc(-c3nc4cccnc4s3)cc2)cc1 | . | 1 | 52* | 2 | 2 | 49
O=C1CCN(Cc2ccc([N+](=O)[O-])cc2)CCN1[C@H](CO)c1ccccc1 | . | 11 | . | . | . | .
CCOc1ccc(C2C=C(c3ccccc3)Nc3ncnn32)cc1 (stereo not drawn) | 0 | 46* | -88 | 0 | 1 | 12
COc1ccc(N2CC(C(=O)N[C@H](C(=O)NC(C)c3ccccc3)C(C)C)CC2=O)cc1 (stereo partly drawn) | . | 10 | . | . | . | .
CCCN1CCN(c2nc(-c3cccs3)nc3ccccc23)CC1 | -2 | 6 | -11 | 1 | 2 | 53*
COc1ccc(S(=O)(=O)N2CCOCC2)cc1C(=O)N1CCCCC1 | . | -3 | . | . | . | .
CCCCN(C)CCCNC(=O)C1CCC(CNS(=O)(=O)c2c(C)cc(C)cc2C)CC1 (stereo not drawn) | . | -1 | . | . | . | .
Nc1cccc(C2=Nc3cccc4cccc(c34)N2)c1 | -3 | 8 | 35 | 2 | -4 | 74*
COc1cc(C2C3=C(Nc4nc(N)[nH]c(=O)c42)c2ccccc2C3=O)ccc1O (stereo not drawn) | . | 16 | -104 | 0 | 0 | 90*
CN1CCC(=C2c3ccccc3C(O)c3ccccc32)CC1 (stereo not drawn) | . | -2 | -32 | -1 | 3 | -1
